High-throughput results: PubChem BioAssay, National Center for Advancing Translational Sciences (NCATS)
BAZ2B block = qHTS Assay for Inhibitors of BAZ2B | Bromodomain adjacent to zinc finger domain protein 2B (Homo sapiens), Q9UIF8 | AlphaScreen BAZ2B-H3K14Ac peptide displacement | Potency, µM (series often up to 114 µM), without a hit: top-dose activity change, negative = inhibition, usual class: inhibitors | actives 4.4% (n = 360,000); also: % is scaled to controls: 0 for no effect and ±100 for the full control effect; nearly all actives have a fitted effect of over 60% in size
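AlphaScreen displacement: compounds (up to 110uM) incubated 30 min at room temperature with a preformed 50 nM BAZ2B/50 nM biotinylated H3K14Ac peptide complex in PBS pH 7.4 with Tween-20. Donor and acceptor beads at 10 ug/mL final added, 20 min light-protected before reading.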
PLK1 PBD inh = qHTS for Inhibitors of PLK1-PDB (polo-like kinase 1 - polo-box domain): Primary Screen; Plk1 PBD binding of FITC phosphopeptide, fluorescence polarization; actives 2.8% (n = 360,000); Potency, µM, for inactives: max response, negative = inhibition, usual class: inhibitors; also: series mostly up to about 57 µM; % is scaled to controls: 0 for no effect and ±100 for the full control effect; nearly all actives have a fitted effect of over 65% in size
JMJD2A Tudor inh = qHTS Assay for Inhibitors of JMJD2A-Tudor Domain. Potency, µM (titrated, usually from 114 µM), for the others: at the top dose activity change, negative = inhibition, actives largely listed as inhibitors. actives 4.4% (n = 390,000). Lysine-specific demethylase 4A (Homo sapiens), O75164. AlphaScreen JMJD2A-Tudor / H3K4me3 peptide binding; also: % is scaled to controls: 0 for no effect and ±100 for the full control effect; nearly all actives have a fitted effect of over 50% in size
Sfp PPTase inh = qHTS Assay for Inhibitors of Bacillus subtilis Sfp phosphopantetheinyl transferase (PPTase). 4'-phosphopantetheinyl transferase ffp (Bacillus subtilis), Q9F4F7. Biochemical Sfp PPTase activity, qHTS. Potency, µM, without a hit: largest response in the series, negative = inhibition, actives largely listed as inhibitors. actives 3.5% (n = 310,000);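 also: the enzyme is Sfp with the accession as filed and its product quenches rhodamine fluorescence; 0% = enzyme reaction without inhibitor and -100% = no enzyme wells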
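After 15 min at room temperature with compound, 15 nM Sfp received 5 uM rhodamine-CoA plus 12.5 uM BHQ-2-ybbR (50 mM Hepes pH 7.6, 10 mM MgCl2). Rate came from the fluorescence difference over 30 min, ex 525/em 598 nm.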
G9a block = qHTS Assay for Inhibitors of Histone Lysine Methyltransferase G9a. Histone-lysine N-methyltransferase EHMT2 (Homo sapiens), Q96KQ7. AID 504332, 2011. G9a H3K9 monomethylation, AlphaScreen, 2 h. actives 8.8% (n = 350,000). Potency, µM (highest dose often 102 µM), for the others: at the highest dose activity, negative = inhibition, actives largely listed as inhibitors; also: % is scaled to controls: 0 for no effect and ±100 for the full control effect; nearly all actives have a fitted effect of over 75% in size
Target sequence (Q96KQ7 913-1193 limits assumed): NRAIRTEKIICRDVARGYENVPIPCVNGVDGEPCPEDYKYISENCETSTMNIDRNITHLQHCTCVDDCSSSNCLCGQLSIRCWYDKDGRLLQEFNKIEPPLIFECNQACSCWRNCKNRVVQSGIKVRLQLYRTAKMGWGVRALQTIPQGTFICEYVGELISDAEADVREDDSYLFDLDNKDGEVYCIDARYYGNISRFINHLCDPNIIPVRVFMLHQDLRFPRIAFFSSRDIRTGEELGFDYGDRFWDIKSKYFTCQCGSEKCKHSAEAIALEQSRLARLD
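Enzyme 20 nM + cpd, 15 min RT; add b-H3K9 pep 500 nM / SAM 20 uM; 2 h RT; anti-H3K9me1 Ab 0.5 ug/mL + SA donor / anti-rabbit acceptor beads 20 ug/mL each, 10 min; AlphaScreen read.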
HP1b chromo inh = HTS for Inhibitors of HP1-beta Chromodomain Interactions with Methylated Histone Tails; Chromobox protein homolog 1 (Homo sapiens), P83916; AlphaScreen HP1-beta / biotin-H3K9me3 peptide binding; Potency, µM (highest dose often 114 µM), for the others: at the highest dose activity change, negative = inhibition, hits mostly inhibitors; actives 0.56% (n = 390,000); also: nearly all actives have a fitted effect of over 70% in size
Target sequence (P83916 whole entry, looked up): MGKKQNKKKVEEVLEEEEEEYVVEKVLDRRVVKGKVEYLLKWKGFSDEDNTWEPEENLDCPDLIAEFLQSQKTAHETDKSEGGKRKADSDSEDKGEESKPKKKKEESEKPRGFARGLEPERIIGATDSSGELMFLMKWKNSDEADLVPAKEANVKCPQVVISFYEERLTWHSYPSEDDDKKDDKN
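HP1-beta protein (50 nM final) preincubated 30 min at room temperature with biotinylated H3(1-18)K9me3 peptide (50 nM) in PBS pH 7.4, 0.01% Tween-20, then compound added for 30 min. AlphaScreen streptavidin donor/nickel chelate acceptor beads (10 ug/mL final), 30 min dark, luminescence read.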
* hit, by the source's call; ! = a repeat was not active; [ ] = remark or other dose. An excerpt weighted towards active compounds, which were near 12% of everything screened. Calls follow the shape of the dose curve; as a rule, active = well fitted curve in the direction sought with a large enough effect; inconclusive = small, poorly fitted or top-dose-only effect, or another doubt; inactive = no such curve, though single readings can be large; an effect the other way counts as inactive or inconclusive. Potency is read from the fitted curve at half-maximal effect.

Results for O=C(N/N=C\c1ccccn1)c1ccccc1O ?
BAZ2B block: -1%; PLK1 PBD inh: -11%; JMJD2A Tudor inh: inconclusive; Sfp PPTase inh: inconclusive; G9a block: 43%; HP1b chromo inh: 32%

How did COc1ccc(NCN2C(=O)CCC2=O)cc1 do in these assays?
BAZ2B block: -4%; PLK1 PBD inh: 24µM*; JMJD2A Tudor inh: -21%[11.4 µM]; Sfp PPTase inh: 14%; G9a block: inconclusive; HP1b chromo inh: -19%

What do the screens show for `O=C(c1ccccc1Oc1ccc(C(F)(F)F)cc1[N+](=O)[O-])N1CCOCC1`?
BAZ2B block: 3%; PLK1 PBD inh: -9%; JMJD2A Tudor inh: -13%; Sfp PPTase inh: -14%; G9a block: -2%[59 µM]; HP1b chromo inh: 17%

Results for COc1ccc2nccc(C(N)=O)c2c1 ?
BAZ2B block: 2%; PLK1 PBD inh: 6%; JMJD2A Tudor inh: -1%; Sfp PPTase inh: 15%; G9a block: -3%; HP1b chromo inh: 29%

What do the screens show for `Cc1cc(=O)c(C(=O)Nc2cccc(C(=O)NC3CC3)c2)nn1-c1ccccc1Cl`?
BAZ2B block: 5%; PLK1 PBD inh: -10%; JMJD2A Tudor inh: -11%; G9a block: 5%[12.7 µM]; HP1b chromo inh: 14%

What do the screens show for `CCOc1ccc(N2C(=O)CC(N3CCN(c4ccc([N+](=O)[O-])cc4)CC3)C2=O)cc1` (stereo not given)?
BAZ2B block: -25%; PLK1 PBD inh: -7%; JMJD2A Tudor inh: -18%; Sfp PPTase inh: -13%; G9a block: 7.9µM*; HP1b chromo inh: 35%

Results for COc1cc2c(cc1OC)CN(C(=O)CCNS(=O)(=O)c1ccccc1F)CC2 ?
BAZ2B block: -4%; PLK1 PBD inh: -4%; JMJD2A Tudor inh: -19%; Sfp PPTase inh: 18%; G9a block: 20%; HP1b chromo inh: 26%

How did COc1ccc(-c2csc(NC(=O)c3ccccc3NS(=O)(=O)c3ccc(F)c(F)c3)n2)cc1 do in these assays?
BAZ2B block: 45µM*; PLK1 PBD inh: 21µM*; JMJD2A Tudor inh: 56µM*; Sfp PPTase inh: -5%; G9a block: -37%[12.7 µM]; HP1b chromo inh: inconclusive

What do the screens show for `C(=C\c1ccco1)/C1=NN(c2ccccc2)C(c2ccco2)C1` (stereo not given)?
BAZ2B block: inconclusive; PLK1 PBD inh: 1%; JMJD2A Tudor inh: 31%; Sfp PPTase inh: 28µM*; G9a block: -1%[59 µM]; HP1b chromo inh: 55%

Results for COc1ccccc1N1CCN(C(=O)c2sc3nc(C)nc(N4CCN(c5ccccn5)CC4)c3c2C)CC1 ?
BAZ2B block: inconclusive; PLK1 PBD inh: -13%; JMJD2A Tudor inh: inconclusive; Sfp PPTase inh: -8%; G9a block: 25µM*; HP1b chromo inh: -2%

What do the screens show for `O=c1[nH]c2cc3c(cc2cc1CN(Cc1cccnc1)C(=S)NCc1ccco1)OCO3`?
BAZ2B block: inconclusive; PLK1 PBD inh: -15%; JMJD2A Tudor inh: -16%; Sfp PPTase inh: 40µM*; G9a block: 10µM*; HP1b chromo inh: -3%

What do the screens show for `COc1ccc(S(=O)(=O)NCC(c2ccc(N(C)C)cc2)N2CCc3ccccc32)cc1F` (stereo not given)?
BAZ2B block: 11µM*; JMJD2A Tudor inh: 20µM*; G9a block: -23%[12.7 µM]; HP1b chromo inh: inconclusive

Results for COc1cc(C2c3c(oc4cc(C)c(C)cc4c3=O)C(=O)N2CCCN2CCOCC2)ccc1O (stereo not given) ?
BAZ2B block: -14%; JMJD2A Tudor inh: -20%; G9a block: 28µM*; HP1b chromo inh: -10%

What do the screens show for `CCCCCCCC1CC(/C(C)=N/NC(N)=O)OC1=O` (stereo not given)?
BAZ2B block: 2%; PLK1 PBD inh: 12µM*; JMJD2A Tudor inh: 40µM*; Sfp PPTase inh: 25%; G9a block: 2%; HP1b chromo inh: 6%

Results for Nc1ncnc2c1[nH]c(=S)n2C1OC(CO)C(O)C1O (stereo not given) ?
JMJD2A Tudor inh: inconclusive; HP1b chromo inh: -30%[57 µM]

What do the screens show for `Cc1cccc2sc(NC(=O)Cn3cccc3)nc12`?
BAZ2B block: inconclusive; PLK1 PBD inh: 4%; JMJD2A Tudor inh: inconclusive; Sfp PPTase inh: -8%; G9a block: 45µM*; HP1b chromo inh: 5%

What do the screens show for `COc1ccc(-c2cc(C(=O)NCc3ccco3)c3ccccc3n2)c(OC)c1`?
BAZ2B block: inconclusive; PLK1 PBD inh: -10%; JMJD2A Tudor inh: -20%; Sfp PPTase inh: 0%; HP1b chromo inh: 35%

Results for COc1cc(NC(=O)CC(c2cccs2)N2Cc3ccccc3C2=O)cc(OC)c1OC (stereo not given) ?
BAZ2B block: -21%; JMJD2A Tudor inh: 8%; G9a block: -30%[59 µM]; HP1b chromo inh: 27%

What do the screens show for `CCOc1ccc(CN(C)c2nc(-c3cccnc3)nc3ccccc23)cc1OC`?
BAZ2B block: 35µM*; PLK1 PBD inh: -12%; JMJD2A Tudor inh: inconclusive; Sfp PPTase inh: -24%; G9a block: inconclusive; HP1b chromo inh: 1%

Results for CNC(=O)c1c(NC(=O)c2ccc(S(=O)(=O)N3CCCC(C)C3)cc2)sc2c1CCC2 (stereo not given) ?
BAZ2B block: -7%; JMJD2A Tudor inh: -26%; G9a block: 0%[59 µM]; HP1b chromo inh: 6%[57 µM]

What do the screens show for `O=C1c2ccccc2C(=O)N1CCCc1c[nH]c2ccccc12`?
BAZ2B block: inconclusive; PLK1 PBD inh: 3%; JMJD2A Tudor inh: inconclusive; Sfp PPTase inh: 8%; G9a block: 50µM*; HP1b chromo inh: inconclusive

What do the screens show for `O=C(COC(=O)CNC(=O)c1cccc(Br)c1)Nc1nnc(-c2ccccc2)o1`?
BAZ2B block: 12%; PLK1 PBD inh: -1%; JMJD2A Tudor inh: -3%; G9a block: -13%[12.7 µM]; HP1b chromo inh: 30%

What do the screens show for `C[C@@]12CCC3[C@@](CCC4[C@@]3(C)CCC[C@@]4(C)C(=O)N3CCCCC3)(CC1=O)C2` (stereo not given in full)?
BAZ2B block: 11%; PLK1 PBD inh: -10%; JMJD2A Tudor inh: -18%; G9a block: 10%[0.501 µM]; HP1b chromo inh: 31%
